Source: PubChem BioAssay (NMMLSC)
CIT2 TOR yeast: modulators of CIT2-GFP expression in yeast, primary screen, S. cerevisiae, GFP fusion, multiplex flow cytometry, MLPCN library. GFP response vs DMSO, % at 10 µM. S. cerevisiae CIT2-GFP strain, 3 h; 100 means same as DMSO wells. hit rate 0.065% among 320,000. AID 2029, 2009;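 active means GFP response relative to DMSO above a set limit, near the screen mean plus 3 SD, cut at about 150% in these data; inconclusive means Fewer than 70 cells measured for a yeast strain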;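 further: ratio of well median GFP fluorescence to mean of DMSO wells on the plate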
MEP2 TOR yeast: modulators of MEP2-GFP levels in yeast, primary screen, S. cerevisiae, multiplex flow cytometry, MLPCN library; S. cerevisiae MEP2-GFP strain, 3 h; 100% = DMSO control level; GFP response vs DMSO, % at 10 µM; hit rate 0.51% among 330,000; AID 2016, 2009;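 active means GFP response versus DMSO above a set limit, roughly screen mean plus 3 SD, cut at about 180% in these data; inconclusive means fewer than 70 cells counted for a yeast strain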;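 further: median GFP fluorescence of the barcode-gated MEP2-GFP cells per well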
RPL19A-GFP yeast: RPL19A-GFP expression modulators in yeast, primary screen, cell-based, S. cerevisiae, multiplex flow cytometry, MLPCN; percent response vs DMSO, % at 10 µM; AID 2025, 2009; S. cerevisiae RPL19A-GFP strain, 3 h; hits give low values; hit rate 0.3% among 330,000;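 active means percent response vs DMSO below 50%; inconclusive means fewer than 70 events counted for the yeast strain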;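 further: median channel GFP fluorescence of the barcoded RPL19A-GFP strain; lower means less RPL19A-GFP as with rapamycin TOR inhibition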
AGP1 TOR yeast: modulators of AGP1-GFP expression in yeast TOR pathway, primary screen, cell-based, multiplex flow cytometry, S. cerevisiae, MLPCN library; 3 h; GFP as percent of DMSO wells; GFP response vs DMSO, % at 10 µM; hit rate 0.02% among 320,000; AID 2066, 2009;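 active means GFP response relative to DMSO above a set limit, near screen average plus 3 SD, cut at about 150% in these data; inconclusive means fewer than 70 cells counted for the yeast strain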;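 further: median GFP channel fluorescence of the gated AGP1 strain per well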
LAP4-GFP MLPCN: modulators of LAP4-GFP expression in yeast, primary screen, S. cerevisiae, multiplex flow cytometry, MLPCN library | 3 h; median GFP as percent of DMSO wells | GFP response vs DMSO, % at 10 µM | hit rate 0.34% among 320,000;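 active means GFP response vs DMSO above a set limit, about the screen mean plus 3 SD, cut at about 150% in these data; inconclusive means under 70 cell events counted for the yeast strain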
Hits are given with their value; i = inactive; ? = inconclusive; nt = not tested or not shown; [ ] = dose if it differs, or a comment. The list is not random: actives were taken first. Their share in the collection is about 0.89%.

SMILES	CIT2 TOR yeast	MEP2 TOR yeast	RPL19A-GFP yeast	AGP1 TOR yeast	LAP4-GFP MLPCN
CCCCCCc1cc2cc(-c3nnc(-c4ccccc4O)o3)c(=O)oc2cc1O	?	180[may fluoresce violet]	48[may fluoresce violet]	i	i
CCN(CC)c1ccc2cc(C(C)=O)c(=O)oc2c1	?	311[may fluoresce violet]	19[may fluoresce violet]	nt	i
OCCN(Cc1ccccc1)c1ncnc2sccc12	i	i	i	i	i
Cc1cc(NS(=O)(=O)c2ccc(NC(=O)Nc3cccc(C(F)(F)F)c3)cc2)no1	i	i	i	i	i
COc1cc(OC)c(NC(=O)CCCNC(=O)Cn2cnc3sc(C)c(C)c3c2=O)cc1Cl	i	i	i	i	i
O=C(NCCc1ccccc1)C1CCC(Cn2c(=O)c3ccccc3n(Cc3cccc(Cl)c3)c2=O)CC1 (configuration not stated)	?	i	36[may fluoresce violet]	i	i
COc1ccc(C(C(=O)NC2CCCCC2)N(C(=O)c2snc(C(N)=O)c2N)c2ccc(OC)cc2OC)cc1 (configuration not stated)	i	i	i	i	i
COc1ccc(N2CCN(c3nc4c(C)cccn4c(=O)c3/C=C(\C#N)C(N)=O)CC2)cc1	i	195.2	i	i	i
CCCN1C2=NS(=O)(=O)CCN2c2ccccc21	?	260[may fluoresce violet]	nt	i	i
CCN(CC)c1ccc(C=Nc2ccc(OC)c(S(=O)(=O)N3CCOCC3)c2)c(O)c1	i	i	i	i	i
Cc1ccc2c(COC(=O)c3ccccc3F)cc(=O)oc2c1	?	413[may fluoresce violet]	i	?	i
CN1CCN(C2=C(Cl)C(=O)C(c3cnc(N4CCCCC4)s3)=C(Cl)C2=O)CC1	?	319[may fluoresce violet]	i	i	196[may fluoresce violet]
COCCOC(=O)C1=C(C)NC2=C(C(=O)CC(C)(C)C2)C1c1cccnc1 (configuration not stated)	i	i	i	i	i
Nc1ccc2oc(=O)c3ccccc3c2c1	?	231[may fluoresce violet]	34[may fluoresce violet]	?	i
CCN(c1cc(C)cc(C)c1)S(=O)(=O)c1nnc(NC(=O)C(C)(C)C)s1	?	647[may fluoresce violet]	i	i	i
Cc1ccc(OCCNC(=O)CNC(=O)c2ccc(Cl)c([N+](=O)[O-])c2)cc1	i	i	i	i	i
CCCCCCc1cc2cc(-c3nnc(-c4ccccc4OC)o3)c(=O)oc2cc1O	i	226	i	i	i
CCc1cc(=O)oc2c(CNCc3ccccc3F)c(O)c(Cl)cc12	?	229[may fluoresce violet]	i	?	i
CC(C)(C)C1=CC=C(C(C)(C)C)C(=O)C1=O	i	i	i	i	174.9
CCN(CC)CCN(C(=O)c1ccc2c(c1)CCCC2)c1nc2cc(OC)c(OC)cc2s1	i	i	i	i	154
O=C(Nc1ccc([N+](=O)[O-])cc1)c1ccccc1F	i	i	i	i	i
CC(C)CN(C(=O)c1ccc(Br)o1)C1CCS(=O)(=O)C1 (configuration not stated)	i	i	i	i	i
O=C(C1=NN[C@@H]2C(=O)N(Cc3ccccc3)C(=O)[C@H]12)c1ccc(F)cc1	i	i	i	i	i
CC1=C(C(=O)OCC2CCCO2)C(c2ccncc2)C2=C(CC(C)(C)CC2=O)N1 (configuration not stated)	?	216[may fluoresce violet]	i	i	i
COCCNC(=O)CCn1c(=O)oc2ccccc21	?	499[may fluoresce violet]	50[may fluoresce violet]	?	i
SMILES	CIT2 TOR yeast	MEP2 TOR yeast	RPL19A-GFP yeast	AGP1 TOR yeast	LAP4-GFP MLPCN
O=C(NCCN1CCOCC1)/C(=C\c1ccccc1Cl)NC(=O)c1ccccc1	i	i	i	i	i
Cc1[nH]c2ccccc2c1/C=N/NC(=O)c1cc(-c2ccccc2)n[nH]1	?	i	45.7[may fluoresce violet]	?	i
Cn1cccc1C(=O)C(=O)Nc1ccc(Cl)cc1	i	i	i	i	i
O=C1CNC(=S)N1Cc1ccc(F)cc1	?	359[may fluoresce violet]	45[may fluoresce violet]	?	i
CCN(Cc1ccncc1)Cc1cn[nH]c1-c1ccc(OC)cc1F	i	i	i	i	i
O=C(O)c1ccc(Nc2ccc3nonc3c2[N+](=O)[O-])cc1	?	210[may fluoresce violet]	49[may fluoresce violet]	?	i
COc1ccccc1/C=N\Nc1ccccc1[N+](=O)[O-]	nt	299[may fluoresce violet]	39[may fluoresce violet]	nt	nt
CC(C)NS(=O)(=O)c1ccc(NC(=O)C(C)OC(=O)C2CCC2)cc1 (configuration not stated)	i	i	i	i	i
COc1ccc(Cc2n[nH]c(=S)n(N)c2=O)cc1	i	i	i	i	i
COC1CCN(Cc2c(C(=O)N3CCN(C4CCCCC4)CC3)nc3ccccn23)CC1	i	i	i	i	i
O=C(CSc1ncnc2c1oc1ccccc12)Nc1cccc(Cl)c1	?	223[may fluoresce violet]	i	?	i
O=C(NC1CCS(=O)(=O)C1)c1ccc2c(c1)OCO2 (configuration not stated)	i	i	i	i	i
O=C(OCc1cccc([N+](=O)[O-])c1)c1ccncc1	i	i	i	i	i
O=C(O)c1ccc(N/N=C/c2ccc(-c3ccc(Cl)cc3Cl)o2)cc1	i	i	i	i	i
O=S(=O)(NC1=NCCCCC1)c1ccc(Cl)cc1Cl	i	i	i	i	i
Nc1c(C(=O)CSc2nnc(-c3ccccc3)o2)c(=O)[nH]c(=O)n1C1CC1	i	i	i	i	i
O=S(=O)(/N=C(/c1ccccc1)N1CCOCC1)c1ccc(F)cc1	?	231.5[may fluoresce violet]	36.6[may fluoresce violet]	?	i
CCCOc1ccc(-c2c(C(=O)N/N=C/C3CCCCC3)nnn2-c2nonc2N)cc1	?	i	27[may fluoresce violet]	?	i
Cc1cccc(C(=O)N2N=C(c3ccc(NS(C)(=O)=O)cc3)CC2c2cccs2)c1 (configuration not stated)	?	352[may fluoresce violet]	35[may fluoresce violet]	?	i
O=C(OCc1cccc([N+](=O)[O-])c1)c1cnccn1	i	175	i	i	i
COc1ccccc1Nc1nc(NCCO)nc(N)c1[N+](=O)[O-]	i	i	i	i	i
CCC(=O)Nc1nnc(S(=O)(=O)N(CC)c2cc(C)cc(C)c2)s1	i	i	i	i	i
CCS(=O)(=O)Nc1ccc(C2=NN(C(=O)c3ccccc3)C(c3cccs3)C2)cc1 (configuration not stated)	i	i	i	i	i
C=CCN1CC(=O)N2C(C)c3[nH]c4ccccc4c3C[C@H]2C1=O (some centres not stated)	?	226[may fluoresce violet]	i	?	i
CCn1c(SCC(=O)N2CCCCC2C)nc2c1c(=O)n(C)c(=O)n2C (configuration not stated)	?	?	49.0[may fluoresce violet]	?	i
SMILES	CIT2 TOR yeast	MEP2 TOR yeast	RPL19A-GFP yeast	AGP1 TOR yeast	LAP4-GFP MLPCN
CC(=O)Nc1ccc(NC(=O)c2ccccc2F)cc1	?	177	i	i	i
CCN1CCN(C2=C(NS(=O)(=O)c3ccccc3)C(=O)c3ccccc3C2=O)CC1	?	250[may fluoresce violet]	38[may fluoresce violet]	?	i
Cc1cc2nc(/N=C(\N)NC(=O)N3c4ccccc4Sc4ccccc43)nc(C)c2cc1C	i	i	i	i	i
CCn1c(=O)c2c(nc(SCC(=O)N3CCC(C)CC3)n2C)n(C)c1=O	?	363.5[may fluoresce violet]	48.7[may fluoresce violet]	?	i
Cc1ccc(NC(=S)N2CCN(S(C)(=O)=O)CC2)cc1Cl	i	i	i	i	i
O=C(NCc1ccccn1)Nc1ccccc1F	nt	i	i	i	i
CSCCC(NC(=O)c1cccc([N+](=O)[O-])c1)C(=O)OCC(=O)N1CCCC1=O (configuration not stated)	i	i	i	i	i
CN(C(=O)Nc1ccc(Cl)cc1Cl)C1CCCC1	i	i	i	i	i
